From PubChem BioAssay (Tox21)
Records with an inconclusive call do not appear. A call without a number means that no potency is given here. Values without a mark were called inactive. Activity calls are given as the source filed them. The call rests on the fitted dose curve; in most records, active means well fitted cell-killing curve with a large enough effect in the repeat runs; inconclusive means weak or mixed curves, or effect the other way; inactive means flat fitted curve, though single readings scatter.

Test: qHTS assay to identify small molecule agonists of the sonic hedgehog signaling (Shh) pathway - cell viability counter screen (AID 1259366); further: nearly all actives have a fitted effect of over 50% in size
Conditions: NIH/3T3 Gli1-Luc viability, CellTiter-Fluor, 24 h; series mostly up to 92.4 µM
Text: National Center for Advancing Translational Sciences [NCATS]
NIH Chemical Genomics Center [NCGC]
U.S. Environmental Protection Agency [EPA]
National Institutes of Environmental Health Sciences [NIEHS]
National Toxicology Program [NTP]
U.S. Food and Drug Administration [FDA]
The sonic hedgehog (Shh) pathway is essential for normal embryonic development. Dysregulation of the Shh pathway can cause severe developmental defects in organs. Therefore chemicals that interfere with the pathway are potential developmental toxicants. A cell line designated 3T3Gli1-Luc (DMB/OARSA/CFSAN/FDA, Laurel, MD), a NIH/3T3 derived clone containing stably integrated Gli1-Luc reporter is used to detect chemical interference of the Shh pathway, by changes in the expression of the firefly Luc gene under the control of the Gli1 transcriptional response element. This cell line was used to screen Tox21 libraries for identifying and prioritizing the potential developmental toxicants that interfere Shh pathway. The cytotoxicity of the compounds was tested in parallel by measuring the cell viability using CellTiter-Fluor assay system (Promega, Madison, WI) in the same wells.
Tox21 Assay Protocol Summary:
3T3 Gli1-Luc cells were dispensed at 2,000 per well in 5uL of culture medium into white solid bottom 1536-well plates (Greiner Bio-One, Monroe, NC) using a Multidrop Combi (Thermo Scientific, Waltham, MA) dispenser. The assay plates were incubated at 37 C and 5% CO2 for 4hr, and then 23nL of compounds dissolved in DMSO and positive control were transferred using a Pintool station (Wako, San Diego, CA). The assay plates were incubated at 37C and 5% CO2 for 24hr. For viability read, after 23hr of compound treatment, 1uL of CellTiter-Fluor reagent (Promega Corporation, Madison, WI) was added to each well of the assay plates using Flying Reagent Dispenser (FRD, Aurora Discovery, San Diego, CA) and incubated the assay plates at 37C for 1hr. The fluorescence signal was quantified using a ViewLux plate reader (Perkin Elmer, Shelton, CT).
For `CCCCC(CC)CNC(=O)CC(C)OC(=O)CCC(=O)O` (stereo not given), the Potency was “inactive”. For `CCC(=O)c1ccc(O)cc1`, the Potency was “inactive”. With `CCCCCCCCCCCCC` the Potency was “inactive”. In the case of `NC(=O)C1(N2CCCCC2)CCN(CCCC(=O)c2ccc(F)cc2)CC1`, the Potency is reported as “inactive”. With `O=c1cc(O)c(Cl)c[nH]1` the Potency was “inactive”. In the case of `O=C(/C=C/c1ccccc1)NCCO`, the Potency is reported as “inactive”. With `COc1ccc(NS(=O)(=O)c2ccc(N)cc2)nn1` the Potency was “inactive”. In the case of `CC(=O)OCC(=O)[C@@]1(O)[C@H](OC(C)=O)C[C@H]2[C@@H]3CCC4=CC(=O)C=C[C@]4(C)[C@@]3(F)[C@@H](O)C[C@@]21C`, the Potency is reported as “inactive”. For `CN(C)CCOCCN(C)CCO`, the Potency was “inactive”. In the case of `O=C(O)c1ccccc1C(=O)Nc1ccc(S(=O)(=O)Nc2nccs2)cc1`, the Potency is reported as “inactive”. With `CCN(CCO)c1cccc(C)c1` the Potency was “inactive”. In the case of `CC(C)=CC(C)(C)C`, the Potency is reported as “inactive”. For `O=C(CN1CCN(Cc2ccc3c(c2)OCO3)CC1)N1c2ccccc2Sc2ccccc21`, the Potency was “inactive”. For `COC(OC)C(C)c1ccccc1` (stereo not given), the Potency was “inactive”. For `NC(Cc1c[nH]c2ccccc12)C(=O)O` (stereo not given), the Potency was “inactive”. For `C=CCOC(=O)c1ccc(C(=O)OCC=C)c(C(=O)OCC=C)c1`, the Potency was “inactive”. For `CCCCCCCCCCCCCC(=O)OC`, the Potency was “inactive”. For `CCN1CN(CC)CN(CC)C1`, the Potency was “inactive”. With `CC(=O)/C=C/c1ccco1` the Potency was “inactive”. In the case of `CC(=O)OC(C(=O)c1ccccc1)c1ccccc1` (stereo not given), the Potency is reported as “inactive”. For `CCC(O)C(C)(C)C` (stereo not given), the Potency was “inactive”. With `C=CCOc1c(Br)cc(C(C)(C)c2cc(Br)c(OCC=C)c(Br)c2)cc1Br` the Potency was “inactive”. With `Nc1ccc(S(=O)(=O)NC(=O)c2ccccc2)cc1` the Potency was “inactive”. With `CCCCCC1Nc2cc(C(F)(F)F)c(S(N)(=O)=O)cc2S(=O)(=O)N1` (stereo not given) the Potency was “inactive”. In the case of `CC(=O)N(CC(O)CO)c1c(I)c(C(=O)NCC(O)CO)c(I)c(C(=O)NCC(O)CO)c1I` (stereo not given), the Potency is reported as “inactive”. With `CCOC(=O)CCc1ccccc1` the Potency was “inactive”. With `CC(=O)c1ccc(OCC(=O)N2CCCCC2)cc1` the Potency was “inactive”. With `CCCCC[Si](OCC)(OCC)OCC` the Potency was “inactive”. For `COCCOCCOCCOC`, the Potency was “inactive”. For `C[Si]1(C)N[Si](C)(C)N[Si](C)(C)N1`, the Potency was “inactive”. In the case of `Cc1cccc(Nc2ccncc2S(=O)(=O)NC(=O)NC(C)C)c1`, the Potency is reported as “inactive”. With `Cc1nc2ccccc2c(=O)o1` the Potency was “inactive”. With `O=C(O)Cc1cccc(-c2cc(CCCCCCc3ccc(O[C@H]4O[C@H](CO)[C@@H](O)[C@H](O)[C@@H]4O)c(-c4cccc(CC(=O)O)c4)c3)ccc2O[C@H]2O[C@H](CO)[C@@H](O)[C@H](O)[C@@H]2O)c1` the viability change, negative = cytotoxic was 1.74% [at 0.349 µM]. With `Nc1ccc(C(=O)OCC(O)CO)cc1` (stereo not given) the Potency was “inactive”. For `CCCCOC(=O)C(C)OC(=O)CCC` (stereo not given), the Potency was “inactive”. In the case of `CC(C)c1ccccc1O`, the Potency is reported as “inactive”. In the case of `CC(=O)OC[C@H]1O[C@@H](OC(C)=O)[C@H](OC(C)=O)[C@@H]1OC(C)=O`, the Potency is reported as “inactive”. With `CC(C)CCO` the Potency was “inactive”. With `O=C1c2ccccc2-c2ccccc21` the Potency was “inactive”. In the case of `C=CCOc1c(Br)cc(Br)cc1Br`, the Potency is reported as “inactive”.
